Most compounds without a hit are left out; they make up all but 7.4% or so of the library.
FLuc modulator – inhibits or activates purified firefly luciferase, miR-21 counter-screen; P08659; purified FLuc, Km substrates, luminescence inhibition; Potency, µM (doses to about 57.5 µM), usual class: inhibitors; 6.9% of 360,000 active; note: nearly all actives have a fitted effect of over 55% in size
Target sequence (P08659 whole entry, looked up): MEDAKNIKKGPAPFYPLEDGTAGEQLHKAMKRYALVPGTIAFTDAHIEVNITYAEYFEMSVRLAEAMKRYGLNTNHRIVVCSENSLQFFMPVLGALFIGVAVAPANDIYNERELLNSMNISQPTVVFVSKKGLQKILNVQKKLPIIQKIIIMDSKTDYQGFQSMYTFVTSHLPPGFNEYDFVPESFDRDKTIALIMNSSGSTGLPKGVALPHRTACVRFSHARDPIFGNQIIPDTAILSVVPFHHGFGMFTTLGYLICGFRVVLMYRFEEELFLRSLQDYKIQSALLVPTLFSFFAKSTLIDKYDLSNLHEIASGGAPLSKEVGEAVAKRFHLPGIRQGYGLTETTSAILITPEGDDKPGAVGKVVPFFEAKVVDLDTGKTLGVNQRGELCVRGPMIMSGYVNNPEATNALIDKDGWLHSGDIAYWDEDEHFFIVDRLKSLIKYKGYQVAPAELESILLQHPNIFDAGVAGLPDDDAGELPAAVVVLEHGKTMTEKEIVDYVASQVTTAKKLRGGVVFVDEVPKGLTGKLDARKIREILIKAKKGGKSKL
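Biochemical qHTS of compounds, final roughly 60 µM downward over six points, against 10 nM purified firefly luciferase using Km concentrations of substrates (10 uM D-luciferin, 10 uM ATP) in Tris acetate pH 7.5 buffer; luminescence output.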
KinaseGlo FLuc – blocks Kinase-Glo luciferase, a counter-screen artifact. Q27757. Kinase-Glo luciferase, ATP luminescence, 8 min. Potency, µM (series often up to 38.3 µM), most hits filed as inhibitors. 0.28% of 200,000 active; note: nearly all actives have a fitted effect of over 60% in size
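Inhibition of Kinase-Glo luciferase light generation was assessed at 10 uM ATP in pH 7.2 imidazole buffer, with luminescence measured after eight minutes at ambient temperature.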
ELG1 genotox – inducers of genotoxicity in HEK293T ELG1-luciferase cells; HEK293T ELG1-luciferase reporter, luminescence, 16 h; Potency, µM (titrated, usually from 46 µM), actives largely listed as activators; 1.3% of 330,000 active; note: nearly all actives have a fitted effect of over 60% in size
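Genotoxicity was scored as increased ELG1-luciferase reporter signal, measured by ONE-Glo luminescence (30 min, room temperature). Compound or vehicle exposure of the HEK293T reporter cells lasted 16 hr at 37°C.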
SMN2 splice enh – increases expression of the SMN2 splice variant. AID 1458. HEK293 SMN2-luciferase splicing reporter, luminescence, 30-36 h. 2.8% of 210,000 active. Potency, µM (highest dose often 46.1 µM), usual class: activators; note: nearly all actives have a fitted effect of over 55% in size
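HEK293 cells carry an SMN2 minigene-luciferase reporter in which exon 7 inclusion puts luciferase in frame. Cells were seeded at 2000 cells/well, attached for 10-12 hours, then exposed to compounds for 30-36 hours at 37C before ONE-Glo luminescence.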
Rab9 prom act – Rab9 promoter activation. Huh7 Rab9 promoter-luciferase reporter, luminescence, 24 h. Potency, µM (series often up to 9.22 µM), hits mostly activators. 2.8% of 320,000 active; note: nearly all actives have a fitted effect of over 60% in size
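Measured in stably transfected Huh7 cells bearing a Rab9 promoter–luciferase construct: 24 h compound treatment at 37 °C, followed by luminescence detection.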
NPC1 promoter act – NPC1 promoter activation; Huh7 NPC1 promoter luciferase reporter, 24 h; Potency, µM (series often up to 9.22 µM), actives largely listed as activators; 2.4% of 320,000 active; AID 485313; note: nearly all actives have a fitted effect of over 60% in size
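Cells: Huh7 expressing luciferase under the NPC1 promoter, 1500/well. Seeded 2 h, compound added, incubated 24 h at 37 °C. Luciferase reagent, 10 min ambient, then luminescence.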
Numbers stand for hits; – = inactive; ? = inconclusive; · = no result shown. Calls come from the whole dose curve; as a rule, active = well fitted curve in the direction sought with a large enough effect; inconclusive = small, poorly fitted or top-dose-only effect, or another doubt; inactive = no such curve, though single readings can be large; an effect the other way counts as inactive or inconclusive.

SMILES | FLuc modulator | KinaseGlo FLuc | ELG1 genotox | SMN2 splice enh | Rab9 prom act | NPC1 promoter act
Cc1ccc2nc(Cl)c(C3CC(c4cccs4)=NN3C(=O)CCCC(=O)O)cc2c1 (configuration not stated) | – | – | – | – | – | –
CCCCN(C(=O)CSc1nnc(Nc2ccccc2)s1)c1c(N)n(CCC)c(=O)[nH]c1=O | 15µM | – | – | · | – | –
COc1ccc(-c2cc(-c3ccccc3O)[nH]n2)cc1OC | 2.39µM | – | 20.6µM | ? | 3.98µM | ?
COc1ccc(NC(=O)Cc2nnc(SCC(=O)Nc3ccccc3)n2C)cc1 | 17µM | · | – | · | – | –
COc1cc(C(=O)Nc2nonc2-c2ccc(C)c(C)c2)cc(OC)c1OC | – | · | · | · | · | ·
COc1ccc(CCC(=O)NCc2nc3cccnc3n2Cc2ccc(C)cc2)cc1 | – | · | · | · | · | ·
COc1ccc2c(c1)c1c(c(=O)n(-c3ccc(F)c(Cl)c3)c(=O)n1Cc1ccccc1C)n2C | – | · | · | · | · | ·
O=S(=O)(/N=C(/Nc1nc2ccccc2s1)c1ccccc1)c1ccc(F)cc1 | 19µM | · | – | · | ? | –
O=C1Nc2ccccc2C1=Nc1ccc(F)cc1 | – | · | – | · | – | –
CCN(C(=O)Cn1c(=O)oc2cc(S(=O)(=O)N3CCCCCC3)ccc21)c1cccc(C)c1 | – | · | · | – | · | ·
COc1cc(C2Nc3ccc4ncccc4c3C3=C2C(=O)CCC3)cc(OC)c1O (configuration not stated) | – | – | ? | 10µM | – | –
CCOc1ccc(NC(=O)c2cn(C)c(=O)c3cc(OC)c(OC)cc23)cc1 | – | · | · | – | · | ·
O=C(NNC(=O)c1cccc(-n2cnnn2)c1)c1ccccc1 | – | – | – | – | – | –
Cc1c(-c2ncn[nH]2)sc(C#N)c1-c1ccccc1 | 19µM | – | – | – | – | –
COc1ccc(N2CCN(C(=O)CS(=O)(=O)c3cccc4nsnc34)CC2)cc1 | – | · | · | · | · | ·
Cc1ccc(OCc2nnc(-c3ccccc3)o2)cc1 | 16.9µM | · | · | – | · | ·
O=C(Nc1nc2ccccc2n1CCN1CCOCC1)c1cccc([N+](=O)[O-])c1 | · | · | · | · | – | –
C=CCOc1ccc(CNc2nccs2)cc1OCC | – | – | – | – | – | –
Cc1ccc(C)c(N2CCN(C(=O)C(C)n3nc(C)c4sc5ccccc5c4c3=O)CC2)c1 (configuration not stated) | 15µM | · | · | · | · | ·
CCOC(=O)c1c(NC(=O)c2ccncc2)sc(C)c1C | – | – | – | – | – | –
COC(=O)c1cc2sccc2n1CC(=O)Nc1cc(Cl)ccc1OC | – | · | · | – | · | ·
S=C(c1ccc(-c2ccc(Cl)cc2)o1)N1CCCCC1 | 1.1µM | – | 2.6µM | 5µM | 1.4µM | 1.3µM
COC(=O)c1cccc(NC(=O)c2ccccc2)c1 | ? | · | – | · | ? | –
CC(C)c1ccc(/C=N/NC(=O)c2ccc(-n3cnnn3)cc2)cc1 | 5.4µM | · | – | · | – | –
COc1ccc(N2C(=O)C(CC(=O)Nc3ccccc3)N(CCC3=CCCCC3)C2=O)cc1 (configuration not stated) | – | · | · | – | · | ·
SMILES | FLuc modulator | KinaseGlo FLuc | ELG1 genotox | SMN2 splice enh | Rab9 prom act | NPC1 promoter act
Cc1cccc(NC(=O)c2ccc3nccnc3c2)n1 | ? | · | ? | · | – | ?
O=C(CN1C(=O)COc2ccc(S(=O)(=O)N3CCCCCC3)cc21)N1CCN(c2ccc(F)cc2)CC1 | – | · | · | – | · | ·
CC(C)(C)C(=O)Oc1ccc2cc(-c3ccc4ccccc4n3)c(=O)oc2c1 | – | – | ? | 14µM | ? | ?
Cc1nn2c3c(cnc2c1-c1ccccc1)C(=O)CCC3 | 15µM | – | ? | – | ? | ?
COc1ccc(-c2cc(=O)c3c(O)c(OC)c(O)cc3o2)cc1 | 0.269µM | · | 1.83µM | · | 3.55µM | 3.16µM
COc1ccccc1NC(=S)NNC(=O)c1cc(C)nn1C | ? | – | – | – | – | –
COc1ccc(CCNC(=O)CCCn2c(=O)c3ccccc3n(CC(=O)Nc3cccc(C)c3)c2=O)cc1OC | – | · | · | – | · | ·
Cc1cc(C(=O)Nc2ccc(OCc3ccccc3)cc2)c(C)o1 | 16.9µM | 11.2µM | ? | ? | ? | ?
Cc1ccc(SCC(=O)Nc2cc([N+](=O)[O-])ccc2O)cc1 | 17µM | – | – | · | – | –
Cc1ccc2oc(=O)c(/C=C(\O)c3ccccc3)nc2c1 | ? | – | – | – | – | –
O=C(/C=C\Nc1ccccn1)c1ccc(Cl)cc1 | 0.19µM | ? | ? | 1µM | 0.1µM | 0.28µM
Cc1cc(S(=O)(=O)C(CNC(=O)c2ccc(OC(C)C)cc2)c2cccs2)ccc1F (configuration not stated) | – | · | · | · | · | ·
O=C(Nc1ccc(OCC(F)(F)C(F)F)c(C(F)(F)F)c1)c1ccccc1O | 21µM | – | – | – | – | –
CC(C)CCn1c(=O)c2cccnc2n(CC(=O)Nc2ccccc2F)c1=O | – | · | · | – | · | ·
COc1cccc(NC(=O)c2nnn(CCc3ccccc3)c2N)c1 | 15µM | – | ? | ? | – | –
COc1ccc(-c2cc3ccc(OC)cc3cn2)cc1 | 0.19µM | · | ? | · | 0.32µM | 0.28µM
